Test results from PMC11006913.

Experiments:
NKX3-2 [1] = biological target: NKX3-2 (Homo sapiens, UniProt P78367 192-278, P234S); experiment: PBM; 200 nM protein, PBS; settings: dsDNA, one strand shown
NKX3-2 [2] = biological target: NKX3-2 (Homo sapiens, UniProt P78367 192-278); experiment: PBM; 200 nM protein, PBS; settings: dsDNA, one strand shown
Chain of NKX3-2 (Homo sapiens, UniProt P78367 192-278) (P78367 192-278): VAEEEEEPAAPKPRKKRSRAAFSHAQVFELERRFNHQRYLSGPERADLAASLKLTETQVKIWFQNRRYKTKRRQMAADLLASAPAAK

Chain of NKX3-2 (Homo sapiens, UniProt P78367 192-278, P234S) (P78367 192-278 P234S): as the sequence (P78367 192-278) above, with P43S counted along it

## CCACTTCG
NKX3-2 [1]
  binding signal: 12.8 upbm affinity estimate (log intensity, higher = more binding, comparable within an allelic series)
NKX3-2 [2]
  binding signal: 12.9 upbm affinity estimate (log intensity, higher = more binding, comparable within an allelic series)

## AATGCGGT
NKX3-2 [1]
  binding signal: 10.7 upbm affinity estimate (log intensity, higher = more binding, comparable within an allelic series)
NKX3-2 [2]
  binding signal: 10.8 upbm affinity estimate (log intensity, higher = more binding, comparable within an allelic series)

## CGCGGTAC
NKX3-2 [1]
  binding signal: 10.8 upbm affinity estimate (log intensity, higher = more binding, comparable within an allelic series)
NKX3-2 [2]
  binding signal: 10.8 upbm affinity estimate (log intensity, higher = more binding, comparable within an allelic series)

## GTCACTTA
NKX3-2 [1]
  binding signal: 12.5 upbm affinity estimate (log intensity, higher = more binding, comparable within an allelic series)
NKX3-2 [2]
  binding signal: 12.6 upbm affinity estimate (log intensity, higher = more binding, comparable within an allelic series)

## GAAGTGCC
NKX3-2 [1]
  binding signal: 12.8 upbm affinity estimate (log intensity, higher = more binding, comparable within an allelic series)
NKX3-2 [2]
  binding signal: 12.9 upbm affinity estimate (log intensity, higher = more binding, comparable within an allelic series)

## TCTGGGCA
NKX3-2 [1]
  binding signal: 10.6 upbm affinity estimate (log intensity, higher = more binding, comparable within an allelic series)
NKX3-2 [2]
  binding signal: 10.6 upbm affinity estimate (log intensity, higher = more binding, comparable within an allelic series)

## CCGCCGAA
NKX3-2 [1]
  binding signal: 10.4 upbm affinity estimate (log intensity, higher = more binding, comparable within an allelic series)
NKX3-2 [2]
  binding signal: 10.4 upbm affinity estimate (log intensity, higher = more binding, comparable within an allelic series)

## GGCCTCAC
NKX3-2 [1]
  binding signal: 10.5 upbm affinity estimate (log intensity, higher = more binding, comparable within an allelic series)
NKX3-2 [2]
  binding signal: 10.6 upbm affinity estimate (log intensity, higher = more binding, comparable within an allelic series)

## CGACGGCC
NKX3-2 [1]
  binding signal: 10.7 upbm affinity estimate (log intensity, higher = more binding, comparable within an allelic series)
NKX3-2 [2]
  binding signal: 10.6 upbm affinity estimate (log intensity, higher = more binding, comparable within an allelic series)

## ACCTCTTG
NKX3-2 [1]
  binding signal: 11.6 upbm affinity estimate (log intensity, higher = more binding, comparable within an allelic series)
NKX3-2 [2]
  binding signal: 11.7 upbm affinity estimate (log intensity, higher = more binding, comparable within an allelic series)

## CAAACCAG
NKX3-2 [1]
  binding signal: 10.6 upbm affinity estimate (log intensity, higher = more binding, comparable within an allelic series)
NKX3-2 [2]
  binding signal: 10.7 upbm affinity estimate (log intensity, higher = more binding, comparable within an allelic series)

## GGCACTCA
NKX3-2 [1]
  binding signal: 12.5 upbm affinity estimate (log intensity, higher = more binding, comparable within an allelic series)
NKX3-2 [2]
  binding signal: 12.6 upbm affinity estimate (log intensity, higher = more binding, comparable within an allelic series)

## GCCGGCGC
NKX3-2 [1]
  binding signal: 10.3 upbm affinity estimate (log intensity, higher = more binding, comparable within an allelic series)
NKX3-2 [2]
  binding signal: 10.3 upbm affinity estimate (log intensity, higher = more binding, comparable within an allelic series)

## AAAGTGGG
NKX3-2 [1]
  binding signal: 12.4 upbm affinity estimate (log intensity, higher = more binding, comparable within an allelic series)
NKX3-2 [2]
  binding signal: 12.6 upbm affinity estimate (log intensity, higher = more binding, comparable within an allelic series)

## GGCGCGCA
NKX3-2 [1]
  binding signal: 10.6 upbm affinity estimate (log intensity, higher = more binding, comparable within an allelic series)
NKX3-2 [2]
  binding signal: 10.6 upbm affinity estimate (log intensity, higher = more binding, comparable within an allelic series)

## ACTTACTG
NKX3-2 [1]
  binding signal: 11.6 upbm affinity estimate (log intensity, higher = more binding, comparable within an allelic series)
NKX3-2 [2]
  binding signal: 11.7 upbm affinity estimate (log intensity, higher = more binding, comparable within an allelic series)

## GAGCTAGC
NKX3-2 [1]
  binding signal: 10.7 upbm affinity estimate (log intensity, higher = more binding, comparable within an allelic series)
NKX3-2 [2]
  binding signal: 10.7 upbm affinity estimate (log intensity, higher = more binding, comparable within an allelic series)

## AGAGGGCA
NKX3-2 [1]
  binding signal: 11.8 upbm affinity estimate (log intensity, higher = more binding, comparable within an allelic series)
NKX3-2 [2]
  binding signal: 11.8 upbm affinity estimate (log intensity, higher = more binding, comparable within an allelic series)

## AACGTGGC
NKX3-2 [1]
  binding signal: 10.5 upbm affinity estimate (log intensity, higher = more binding, comparable within an allelic series)
NKX3-2 [2]
  binding signal: 10.5 upbm affinity estimate (log intensity, higher = more binding, comparable within an allelic series)

## GAGGCAGC
NKX3-2 [1]
  binding signal: 10.4 upbm affinity estimate (log intensity, higher = more binding, comparable within an allelic series)
NKX3-2 [2]
  binding signal: 10.4 upbm affinity estimate (log intensity, higher = more binding, comparable within an allelic series)

## CAGGTAGC
NKX3-2 [1]
  binding signal: 10.7 upbm affinity estimate (log intensity, higher = more binding, comparable within an allelic series)
NKX3-2 [2]
  binding signal: 10.7 upbm affinity estimate (log intensity, higher = more binding, comparable within an allelic series)

## AGAGAGGA
NKX3-2 [1]
  binding signal: 11.5 upbm affinity estimate (log intensity, higher = more binding, comparable within an allelic series)
NKX3-2 [2]
  binding signal: 11.6 upbm affinity estimate (log intensity, higher = more binding, comparable within an allelic series)

## AGACCACT
NKX3-2 [1]
  binding signal: 12 upbm affinity estimate (log intensity, higher = more binding, comparable within an allelic series)
NKX3-2 [2]
  binding signal: 12.1 upbm affinity estimate (log intensity, higher = more binding, comparable within an allelic series)

## CCGCTCAG
NKX3-2 [1]
  binding signal: 10.6 upbm affinity estimate (log intensity, higher = more binding, comparable within an allelic series)
NKX3-2 [2]
  binding signal: 10.6 upbm affinity estimate (log intensity, higher = more binding, comparable within an allelic series)

## AGTGCACT
NKX3-2 [1]
  binding signal: 12.3 upbm affinity estimate (log intensity, higher = more binding, comparable within an allelic series)
NKX3-2 [2]
  binding signal: 12.6 upbm affinity estimate (log intensity, higher = more binding, comparable within an allelic series)

## CTGCATCC
NKX3-2 [1]
  binding signal: 10.6 upbm affinity estimate (log intensity, higher = more binding, comparable within an allelic series)
NKX3-2 [2]
  binding signal: 10.7 upbm affinity estimate (log intensity, higher = more binding, comparable within an allelic series)

## CACGGGCA
NKX3-2 [1]
  binding signal: 10.5 upbm affinity estimate (log intensity, higher = more binding, comparable within an allelic series)
NKX3-2 [2]
  binding signal: 10.6 upbm affinity estimate (log intensity, higher = more binding, comparable within an allelic series)

## ACACACCG
NKX3-2 [1]
  binding signal: 10.6 upbm affinity estimate (log intensity, higher = more binding, comparable within an allelic series)
NKX3-2 [2]
  binding signal: 10.6 upbm affinity estimate (log intensity, higher = more binding, comparable within an allelic series)

## CACTCTCG
NKX3-2 [1]
  binding signal: 11.9 upbm affinity estimate (log intensity, higher = more binding, comparable within an allelic series)
NKX3-2 [2]
  binding signal: 12 upbm affinity estimate (log intensity, higher = more binding, comparable within an allelic series)

## ACGGCGGG
NKX3-2 [1]
  binding signal: 10.4 upbm affinity estimate (log intensity, higher = more binding, comparable within an allelic series)
NKX3-2 [2]
  binding signal: 10.4 upbm affinity estimate (log intensity, higher = more binding, comparable within an allelic series)

## ACCACTTC
NKX3-2 [1]
  binding signal: 12.8 upbm affinity estimate (log intensity, higher = more binding, comparable within an allelic series)
NKX3-2 [2]
  binding signal: 12.8 upbm affinity estimate (log intensity, higher = more binding, comparable within an allelic series)

## CCTGCCCG
NKX3-2 [1]
  binding signal: 10.7 upbm affinity estimate (log intensity, higher = more binding, comparable within an allelic series)
NKX3-2 [2]
  binding signal: 10.7 upbm affinity estimate (log intensity, higher = more binding, comparable within an allelic series)

## ATATGAGG
NKX3-2 [1]
  binding signal: 11.6 upbm affinity estimate (log intensity, higher = more binding, comparable within an allelic series)
NKX3-2 [2]
  binding signal: 11.6 upbm affinity estimate (log intensity, higher = more binding, comparable within an allelic series)

## AGCATTCC
NKX3-2 [1]
  binding signal: 10.4 upbm affinity estimate (log intensity, higher = more binding, comparable within an allelic series)
NKX3-2 [2]
  binding signal: 10.4 upbm affinity estimate (log intensity, higher = more binding, comparable within an allelic series)

## AGAAGTGG
NKX3-2 [1]
  binding signal: 12.5 upbm affinity estimate (log intensity, higher = more binding, comparable within an allelic series)
NKX3-2 [2]
  binding signal: 12.7 upbm affinity estimate (log intensity, higher = more binding, comparable within an allelic series)

## AGCACTTC
NKX3-2 [1]
  binding signal: 12.4 upbm affinity estimate (log intensity, higher = more binding, comparable within an allelic series)
NKX3-2 [2]
  binding signal: 12.4 upbm affinity estimate (log intensity, higher = more binding, comparable within an allelic series)

## GCCGAGCC
NKX3-2 [1]
  binding signal: 10.8 upbm affinity estimate (log intensity, higher = more binding, comparable within an allelic series)
NKX3-2 [2]
  binding signal: 10.7 upbm affinity estimate (log intensity, higher = more binding, comparable within an allelic series)

## GAGTAGAC
NKX3-2 [1]
  binding signal: 11.6 upbm affinity estimate (log intensity, higher = more binding, comparable within an allelic series)
NKX3-2 [2]
  binding signal: 11.6 upbm affinity estimate (log intensity, higher = more binding, comparable within an allelic series)

## GGTTGAAC
NKX3-2 [1]
  binding signal: 10.6 upbm affinity estimate (log intensity, higher = more binding, comparable within an allelic series)
NKX3-2 [2]
  binding signal: 10.6 upbm affinity estimate (log intensity, higher = more binding, comparable within an allelic series)

## CATCACTA
NKX3-2 [1]
  binding signal: 11.5 upbm affinity estimate (log intensity, higher = more binding, comparable within an allelic series)
NKX3-2 [2]
  binding signal: 11.5 upbm affinity estimate (log intensity, higher = more binding, comparable within an allelic series)

## CGGGTTAG
NKX3-2 [1]
  binding signal: 10.5 upbm affinity estimate (log intensity, higher = more binding, comparable within an allelic series)
NKX3-2 [2]
  binding signal: 10.5 upbm affinity estimate (log intensity, higher = more binding, comparable within an allelic series)

## CTGGCAAG
NKX3-2 [1]
  binding signal: 10.5 upbm affinity estimate (log intensity, higher = more binding, comparable within an allelic series)
NKX3-2 [2]
  binding signal: 10.5 upbm affinity estimate (log intensity, higher = more binding, comparable within an allelic series)

## CGGTTACC
NKX3-2 [1]
  binding signal: 10.6 upbm affinity estimate (log intensity, higher = more binding, comparable within an allelic series)
NKX3-2 [2]
  binding signal: 10.5 upbm affinity estimate (log intensity, higher = more binding, comparable within an allelic series)

## GAGTGCAC
NKX3-2 [1]
  binding signal: 12.2 upbm affinity estimate (log intensity, higher = more binding, comparable within an allelic series)
NKX3-2 [2]
  binding signal: 12.4 upbm affinity estimate (log intensity, higher = more binding, comparable within an allelic series)

## ACTCTGAT
NKX3-2 [1]
  binding signal: 11.5 upbm affinity estimate (log intensity, higher = more binding, comparable within an allelic series)
NKX3-2 [2]
  binding signal: 11.6 upbm affinity estimate (log intensity, higher = more binding, comparable within an allelic series)

## CTCTAGAG
NKX3-2 [1]
  binding signal: 10.9 upbm affinity estimate (log intensity, higher = more binding, comparable within an allelic series)
NKX3-2 [2]
  binding signal: 10.9 upbm affinity estimate (log intensity, higher = more binding, comparable within an allelic series)

## AAAGTGGC
NKX3-2 [1]
  binding signal: 12.6 upbm affinity estimate (log intensity, higher = more binding, comparable within an allelic series)
NKX3-2 [2]
  binding signal: 12.6 upbm affinity estimate (log intensity, higher = more binding, comparable within an allelic series)

## AAGTGGGA
NKX3-2 [1]
  binding signal: 12.6 upbm affinity estimate (log intensity, higher = more binding, comparable within an allelic series)
NKX3-2 [2]
  binding signal: 12.6 upbm affinity estimate (log intensity, higher = more binding, comparable within an allelic series)

## GCCGTGCC
NKX3-2 [1]
  binding signal: 10.6 upbm affinity estimate (log intensity, higher = more binding, comparable within an allelic series)
NKX3-2 [2]
  binding signal: 10.6 upbm affinity estimate (log intensity, higher = more binding, comparable within an allelic series)

## AGGAAAAA
NKX3-2 [1]
  binding signal: 10.5 upbm affinity estimate (log intensity, higher = more binding, comparable within an allelic series)
NKX3-2 [2]
  binding signal: 10.6 upbm affinity estimate (log intensity, higher = more binding, comparable within an allelic series)

## CAAGTGCG
NKX3-2 [1]
  binding signal: 12.2 upbm affinity estimate (log intensity, higher = more binding, comparable within an allelic series)
NKX3-2 [2]
  binding signal: 12.3 upbm affinity estimate (log intensity, higher = more binding, comparable within an allelic series)

## ACCGAACC
NKX3-2 [1]
  binding signal: 10.6 upbm affinity estimate (log intensity, higher = more binding, comparable within an allelic series)
NKX3-2 [2]
  binding signal: 10.7 upbm affinity estimate (log intensity, higher = more binding, comparable within an allelic series)

## CGTGGGAA
NKX3-2 [1]
  binding signal: 10.6 upbm affinity estimate (log intensity, higher = more binding, comparable within an allelic series)
NKX3-2 [2]
  binding signal: 10.6 upbm affinity estimate (log intensity, higher = more binding, comparable within an allelic series)

## AAGGAGTG
NKX3-2 [1]
  binding signal: 11.9 upbm affinity estimate (log intensity, higher = more binding, comparable within an allelic series)
NKX3-2 [2]
  binding signal: 12 upbm affinity estimate (log intensity, higher = more binding, comparable within an allelic series)
